Rows were chosen to be rich in hits. Some 2.5% of all compounds tested hit in one or more screens of this group.
697 NFkB inh = inhibitors of PMA/ionomycin-induced NF-kB reporter, 697 cells, primary screen, B-cell NF-kB inhibitor project, cell-based, luminescence, uHTS; 697 B-cell NF-kB luciferase reporter, 16 h; inhibition, % at 4 µM; 330,000 tested, 0.33% active; AID 435022, 2010; in the data active = inhibition above about 35%
TMEM16A act = TMEM16A chloride channel activators or potentiators, primary screen, cell-based, HTS; Anoctamin-1 (Mus musculus), Q8BHY3; HEK293 TMEM16A/YFP-H148Q/I152L, iodide quench fluorescence; stronger effect = lower value; B-score at 10 µM; 340,000 tested, 0.3% active;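 active = fluorescence-ratio B-score plate-corrected deviation score at least 3 library SD below zero, with starting fluorescence score within 5 deviations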;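 note: channel opened by trigger with iodide after compound preincubation; score built on the fluorescence ratio of max minus min over baseline; more negative score means more quench and so TMEM16A activation or potentiation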
Jurkat NFkB inh = inhibitors of induced NF-kB luciferase reporter, primary screen, TCR NF-kB activation inhibitor project, cell-based, luminescence, uHTS; Jurkat, PMA/ionomycin-induced NF-kB luciferase reporter; inhibition, % at 4 µM; 330,000 tested, 0.53% active; AID 435003, 2010; in the data active = inhibition above about 50%
TMEM16A inh = TMEM16A chloride channel inhibitors, primary screen, cell-based, HTS; Anoctamin-1 (Mus musculus), Q8BHY3; HEK293 TMEM16A/YFP iodide influx fluorescence, ionomycin; normalized B-score (activity score, 25-100; higher = stronger inhibition) at 10 µM; 310,000 tested, 1.2% active; AID 588511, 2011;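 active = ratio plate-corrected score three or more library SD toward inhibition, starting fluorescence score within five deviations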;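 note: score derived from kinetic fluorescence span divided by baseline fluorescence per well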
KLF5 inhibitor = KLF5 expression inhibitors, primary screen, DLD-1 cells, luminescence; DLD-1 KLF5 promoter-luciferase reporter; inhibition, % at 5 µM; 290,000 tested, 0.23% active;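 active = inhibition above a per-plate limit of that plate's mean compound inhibition plus 3 SD, cut at about 60% in these data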;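 note: higher means less KLF5 promoter-driven luciferase light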
aSyn 5UTR inh = MLPCN primary screen, SNCA 5' untranslated region | alpha-synuclein 5'UTR reporter, inhibitor activity | inhibition, % (tested at 7.5 µM) | 300,000 tested, 0.82% active; in the data active = inhibition above about 60%; inconclusive = no clear call, values can overlap the other calls;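 note: H4 neuroglioblastoma cells stably carrying SNCA 5'UTR luciferase fusion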
697 NFkB conf = PMA/ionomycin-induced NF-kB reporter inhibitors, 697 retest, confirmation, B-cell NF-kB inhibitor project, cell-based, luminescence, single concentration; shares compounds with 697 NFkB inh; 697 B-cell NF-kB luciferase, 16 h; inhibition, % at 4 µM; 2,000 tested, 35% active; AID 449746, 2010; in the data active = inhibition mostly above about 28%, no sharp cut-off; inactive = mostly below about 22%
A number is an active result.

`O=C(O)C1CC=CCC1C(=O)Nc1ccc(S(=O)(=O)N2CCCc3ccccc32)cc1` (configuration not stated) gave 697 NFkB inh inactive, TMEM16A act inactive, Jurkat NFkB inh inactive, TMEM16A inh inactive, KLF5 inhibitor inactive, aSyn 5UTR inh inactive and 697 NFkB conf inactive.
Screening CN(C(=O)Cn1cnc2sccc2c1=O)C1CCCCC1 returned 697 NFkB inh inactive, TMEM16A act inactive and Jurkat NFkB inh inactive.
COc1ccc(Nc2nc(NCCN3CCOCC3)nc(Nc3ccc(OC)cc3)n2)cc1 was read as 697 NFkB inh inactive, TMEM16A act inactive, Jurkat NFkB inh inactive, TMEM16A inh inactive, KLF5 inhibitor inactive and aSyn 5UTR inh inactive.
CCOC(=O)C1=C(CS(=O)(=O)c2ccccc2)NC(=O)NC1c1ccccc1OC (configuration not stated) was read as 697 NFkB inh inactive, TMEM16A act inactive, Jurkat NFkB inh inactive, TMEM16A inh inactive, KLF5 inhibitor inactive and aSyn 5UTR inh inactive.
For CCN(CC)S(=O)(=O)c1ccc(N2CCOCC2)c(NC(=O)c2[nH]c(C)c(C(C)=O)c2C)c1 the results were 697 NFkB inh 48, TMEM16A act inactive, Jurkat NFkB inh inactive and 697 NFkB conf 46.
`Fc1cccc(/C=N/Nc2ccc3ccccc3n2)c1` gave 697 NFkB inh inactive, TMEM16A act inactive, Jurkat NFkB inh inactive, TMEM16A inh inactive, KLF5 inhibitor inactive, aSyn 5UTR inh inactive and 697 NFkB conf inactive.
COc1ccc(-n2c(SCC(=O)Nc3ncc(Cl)cc3Cl)nc3ccccc32)cc1 was read as 697 NFkB inh inactive, Jurkat NFkB inh inactive, TMEM16A inh inactive, KLF5 inhibitor inactive, aSyn 5UTR inh inactive and 697 NFkB conf inactive.
Screening Cn1c(=O)cc(SCC(=O)N2CCN(C3CCCCC3)CC2)c2ccccc21 returned 697 NFkB inh 38, TMEM16A act inactive, Jurkat NFkB inh inactive, TMEM16A inh inactive, aSyn 5UTR inh inactive and 697 NFkB conf inactive.
`CCn1c(=O)cc(SCC(=O)N2CCCCC2)c2ccccc21` gave 697 NFkB inh 58, TMEM16A act inactive, Jurkat NFkB inh inactive, TMEM16A inh inactive, KLF5 inhibitor inactive, aSyn 5UTR inh inactive and 697 NFkB conf 42.
Cc1ccc(NC(=O)CCNS(=O)(=O)c2ccc3c(c2)oc(=O)n3C)cc1 was read as 697 NFkB inh 40.8, TMEM16A act inactive, Jurkat NFkB inh inactive, TMEM16A inh inactive, KLF5 inhibitor inactive, aSyn 5UTR inh inactive and 697 NFkB conf inactive.
Screening Cc1cccc[n+]1CCCCCCCCCC[n+]1ccccc1C returned 697 NFkB inh inactive, TMEM16A act inactive, Jurkat NFkB inh inactive, TMEM16A inh inactive, KLF5 inhibitor inactive and aSyn 5UTR inh inactive.
`COc1ccc(OCc2cccc(C(=O)NN)c2)cc1` gave 697 NFkB inh 68, TMEM16A act inactive, Jurkat NFkB inh inactive, TMEM16A inh inactive, KLF5 inhibitor inactive, aSyn 5UTR inh 67 and 697 NFkB conf 29.
`O=C(Nc1nccs1)C1CCN(S(=O)(=O)c2ccccc2)CC1` gave 697 NFkB inh inactive, TMEM16A act inactive, Jurkat NFkB inh inactive, TMEM16A inh inactive, KLF5 inhibitor inactive and aSyn 5UTR inh inactive.
`Cc1ccc(S(=O)(=O)c2cc3c(=O)n4ccccc4nc3n(Cc3ccco3)c2=N)cc1C` gave 697 NFkB inh 40, Jurkat NFkB inh inactive, TMEM16A inh inactive, KLF5 inhibitor inactive, aSyn 5UTR inh inactive and 697 NFkB conf inactive.
CC(=O)Nc1ccc(/C(C)=N/Nc2nc(Nc3ccccc3)nc(N3CCOCC3)n2)cc1 was read as 697 NFkB inh 53.0, TMEM16A act inactive, Jurkat NFkB inh inactive, TMEM16A inh inactive, KLF5 inhibitor inactive, aSyn 5UTR inh inactive and 697 NFkB conf inactive.
`Cc1c(CCC(=O)N[C@@H](C)C(=O)O)c(=O)oc2cc3oc4c(c3cc12)CCCC4` gave 697 NFkB inh 41, TMEM16A act inactive, Jurkat NFkB inh inactive, TMEM16A inh inactive, KLF5 inhibitor inactive, aSyn 5UTR inh 71 and 697 NFkB conf inactive.
CCOC(=O)C(=CNc1cc(C)ccc1C)C(=O)OCC was read as 697 NFkB inh 37.5, TMEM16A act inactive, Jurkat NFkB inh inactive, TMEM16A inh inactive, KLF5 inhibitor inactive, aSyn 5UTR inh inactive and 697 NFkB conf 29.2.
`Cc1ccccc1C(=O)N1CCC(C(=O)Nc2ccccn2)CC1` gave 697 NFkB inh inactive, TMEM16A act inactive, Jurkat NFkB inh inactive, TMEM16A inh inactive and aSyn 5UTR inh inactive.
CCOc1ccc(OCc2cccc(C(=O)N/N=C/c3cccnc3)c2)cc1 was read as 697 NFkB inh 67, TMEM16A act inactive, Jurkat NFkB inh inactive, TMEM16A inh inactive, KLF5 inhibitor inactive, aSyn 5UTR inh 87 and 697 NFkB conf 52.
COc1ccc(CN(C)C(=O)COC(=O)c2ccc(-c3ccccc3)cc2)c(OC)c1OC was read as 697 NFkB inh inactive, TMEM16A act inactive and Jurkat NFkB inh inactive.
`CCn1c(=O)cc(SCC(=O)N2CCC(C)CC2)c2ccccc21` gave 697 NFkB inh 59, TMEM16A act inactive, Jurkat NFkB inh inactive, TMEM16A inh inactive, KLF5 inhibitor inactive, aSyn 5UTR inh inactive and 697 NFkB conf 45.
`COc1ccc(-c2cc(-c3ccccc3)c(C#N)c(S(C)=O)n2)cc1` (configuration not stated) gave 697 NFkB inh 37.1, TMEM16A act -8.06, Jurkat NFkB inh inactive, TMEM16A inh inactive, KLF5 inhibitor inactive, aSyn 5UTR inh inactive and 697 NFkB conf inactive.
Screening O=C(Nc1nc2ccc(F)cc2s1)C1=COCCO1 returned 697 NFkB inh inactive, TMEM16A act inactive, Jurkat NFkB inh inactive, TMEM16A inh inactive, aSyn 5UTR inh inactive and 697 NFkB conf inactive.
CCCn1c2ccccc2c2nnc(SCC(=O)Nc3cc(C)on3)nc21 was read as 697 NFkB inh inactive, TMEM16A act inactive, Jurkat NFkB inh inactive, TMEM16A inh inactive, KLF5 inhibitor inactive and aSyn 5UTR inh inactive.
`O=C(c1ccccc1)c1nn(-c2ccccc2)c(=O)cc1C(F)(F)F` gave 697 NFkB inh inactive, TMEM16A act inactive, Jurkat NFkB inh inactive, TMEM16A inh inactive, KLF5 inhibitor inactive and aSyn 5UTR inh inactive.

Assay outcomes from PubChem BioAssay.
